According to PubChem BioAssay AID1159580 (chemical genetic matrix, 2015):
The campaign covered roughly 5,500 compounds. About 2,000 (36%) were called active. About 18% were inconclusive and are not listed. No stated cut-off is given here; in the data, active means normalized growth mostly below about 0.91 (no sharp cut-off); inconclusive means no clear call, values can overlap the other calls; inactive means mostly above about 0.92. The list shows a part of the results.

Experiment: chemical genetic growth profiling, strain panel (AID 1159580);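 further: tested at 20 µM; growth read once vehicle control cultures reached saturation at 30 °C; 1 = growth at the plate median or of vehicle wells; lower values mean less growth of the strain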
Conditions: growth OD

Measured: normalized growth

CC12CCC3C(CC3(C)C)C(C)(CCC1=O)O2 (configuration not stated)
inactive: S. cerevisiae deletion strains, locus YJR043C, strain POL32, active compounds read low 1.01 | S. cerevisiae deletion strains, locus YJR066W, strain TOR1, active compounds read low 0.988 | S. cerevisiae deletion strains, locus YKL009W, strain mrt4, active compounds read low 1.03 | S. cerevisiae deletion strains, locus YKL068W, active compounds read low 1.01 | S. cerevisiae deletion strains, locus YKL085W, strain MDH1 (second series), active compounds read low 1.01 | S. cerevisiae deletion strains, locus YKL085W, strain MDH1, active compounds read low 1.01 | S. cerevisiae deletion strains, locus YKL160W, strain elf1, active compounds read low 1.03 | S. cerevisiae deletion strains, locus YKL190W, strain CNB1, active compounds read low 1.01 | S. cerevisiae deletion strains, locus YKR001C, strain vps1, active compounds read low 1.03 | S. cerevisiae deletion strains, locus YKR026C, strain gcn3, active compounds read low 0.994 | S. cerevisiae deletion strains, locus YKR091W, strain srl3, active compounds read low 0.992 | S. cerevisiae deletion strains, locus YLL001W, strain dnm1, active compounds read low 1.01 | S. cerevisiae deletion strains, locus YLL026W, active compounds read low 0.997 | S. cerevisiae deletion strains, locus YLL041C, strain sdh2, active compounds read low 0.992 | S. cerevisiae deletion strains, locus YLR027C, strain aat2, active compounds read low 1.01 | S. cerevisiae deletion strains, locus YLR039C, strain RIC1, active compounds read low 1.08 | S. cerevisiae deletion strains, locus YLR058C, strain SHM2, active compounds read low 1.02 | S. cerevisiae deletion strains, locus YLR102C, strain apc9, active compounds read low 1.01 | S. cerevisiae deletion strains, locus YLR113W, strain HOG1, active compounds read low 1.04 | S. cerevisiae deletion strains, locus YLR221C, strain rsa3, active compounds read low 1 | S. cerevisiae deletion strains, locus YLR258W, strain gsy2, active compounds read low 0.99 | S. cerevisiae deletion strains, locus YLR262C, strain YPT6 (second series), active compounds read low 0.992 | S. cerevisiae deletion strains, locus YLR268W, strain sec22, active compounds read low 1.03 | S. cerevisiae deletion strains, locus YLR320W, strain mms22, active compounds read low 0.992 | S. cerevisiae deletion strains, locus YLR330W, strain CHS5, active compounds read low 1.02 | S. cerevisiae deletion strains, locus YLR342W, strain FKS1, active compounds read low 0.992 | S. cerevisiae deletion strains, locus YLR357W, strain rsc2, active compounds read low 1.01 | S. cerevisiae deletion strains, locus YLR370C, strain arc18, active compounds read low 1.03 | S. cerevisiae deletion strains, locus YLR371W, strain rom2, active compounds read low 0.982 | S. cerevisiae deletion strains, locus YLR384C, strain iki3, active compounds read low 1 | S. cerevisiae deletion strains, locus YLR418C, strain cdc73, active compounds read low 1.07 | S. cerevisiae deletion strains, locus YML016C, strain PPZ1, active compounds read low 1.01 | S. cerevisiae deletion strains, locus YML032C, strain rad52, active compounds read low 1.02 | S. cerevisiae deletion strains, locus YML120C, strain ndi1, active compounds read low 1 | S. cerevisiae deletion strains, locus YML124C, strain tub3, active compounds read low 1.02 | S. cerevisiae deletion strains, locus YMR058W, strain fet3, active compounds read low 1.02 | S. cerevisiae deletion strains, locus YMR078C, strain ctf18, active compounds read low 1.01 | S. cerevisiae deletion strains, locus YMR125W, strain sto1, active compounds read low 1.02 | S. cerevisiae deletion strains, locus YMR129W, active compounds read low 0.987 | S. cerevisiae deletion strains, locus YMR205C, strain PFK2, active compounds read low 1.01 | S. cerevisiae deletion strains, locus YMR223W, strain ubp8, active compounds read low 1.03 | S. cerevisiae deletion strains, locus YMR231W, strain pep5, active compounds read low 1.01 | S. cerevisiae deletion strains, locus YMR307W, strain GAS1, active compounds read low 1.02 | S. cerevisiae deletion strains, locus YNL067W, strain RPL9B, active compounds read low 1.03 | S. cerevisiae deletion strains, locus YNL071W, strain lat1, active compounds read low 0.999 | S. cerevisiae deletion strains, locus YNL183C, strain NPR1, active compounds read low 0.999 | S. cerevisiae deletion strains, locus YNL209W, strain ssb2, active compounds read low 0.996 | S. cerevisiae deletion strains, locus YNL233W, strain BNI4, active compounds read low 1.04 | S. cerevisiae deletion strains, locus YNL248C, strain rpa49, active compounds read low 1.04 | S. cerevisiae deletion strains, locus YNL250W, strain rad50, active compounds read low 1.05 | S. cerevisiae deletion strains, locus YNL271C, strain bni1, active compounds read low 1.02 | S. cerevisiae deletion strains, locus YNL298W, strain CLA4, active compounds read low 1.02 | S. cerevisiae deletion strains, locus YNL307C, strain MCK1, active compounds read low 1.03 | S. cerevisiae deletion strains, locus YNL322C, strain KRE1 (second series), active compounds read low 0.985 | S. cerevisiae deletion strains, locus YNL322C, strain KRE1, active compounds read low 1.01 | S. cerevisiae deletion strains, locus YNR049C, strain mso1, active compounds read low 0.999 | S. cerevisiae deletion strains, locus YNR052C, strain pop2, active compounds read low 1.04 | S. cerevisiae deletion strains, locus YOL006C, strain TOP1, active compounds read low 1.08 | S. cerevisiae deletion strains, locus YOL012C, strain htz1 0.815 | S. cerevisiae deletion strains, locus YOL147C, strain pex11, active compounds read low 0.996 | S. cerevisiae deletion strains, locus YOR001W, strain rrp6, active compounds read low 0.95 | S. cerevisiae deletion strains, locus YOR061W, strain CKA2, active compounds read low 1.01 | S. cerevisiae deletion strains, locus YOR069W, strain VPS5, active compounds read low 1.02 | S. cerevisiae deletion strains, locus YOR070C, strain gyp1, active compounds read low 1.03 | S. cerevisiae deletion strains, locus YOR080W, strain dia2, active compounds read low 0.989 | S. cerevisiae deletion strains, locus YOR083W, strain WHI5, active compounds read low 1.03 | S. cerevisiae deletion strains, locus YOR106W, strain vam3, active compounds read low 0.998 | S. cerevisiae deletion strains, locus YOR136W, strain idh2, active compounds read low 1.01 | S. cerevisiae deletion strains, locus YOR144C, strain elg1, active compounds read low 1.02 | S. cerevisiae deletion strains, locus YOR184W, strain ser1, active compounds read low 0.997 | S. cerevisiae deletion strains, locus YOR231W, strain MKK1, active compounds read low 1.05 | S. cerevisiae deletion strains, locus YOR265W, strain rbl2, active compounds read low 1.02 | S. cerevisiae deletion strains, locus YOR270C, strain vph1, active compounds read low 1.1 | S. cerevisiae deletion strains, locus YOR290C, strain snf2, active compounds read low 0.975 | S. cerevisiae deletion strains, locus YOR316C, strain cot1, active compounds read low 1.02 | S. cerevisiae deletion strains, locus YPL051W, strain arl3, active compounds read low 1 | S. cerevisiae deletion strains, locus YPL055C, strain LGE1, active compounds read low 1.04 | S. cerevisiae deletion strains, locus YPL078C, strain atp4, active compounds read low 1.02 | S. cerevisiae deletion strains, locus YPL106C, strain sse1, active compounds read low 1.01 | S. cerevisiae deletion strains, locus YPL240C, strain hsp82, active compounds read low 0.994 | S. cerevisiae deletion strains, locus YPL256C, strain CLN2, active compounds read low 1.06 | S. cerevisiae deletion strains, locus YPR119W, strain clb2, active compounds read low 1.02 | S. cerevisiae deletion strains, locus YPR141C, strain kar3, active compounds read low 1.01 | S. cerevisiae deletion strains, locus YPR163C, strain tif3, active compounds read low 1.03 | S. cerevisiae deletion strains, locus YPR167C, strain met16, active compounds read low 1.02 | S. cerevisiae deletion strains, strain wtn01, active compounds read low 1.01 | S. cerevisiae strains, strain wild type, active compounds read low 1.03
